Drawing on PubChem BioAssay AID1210 (NMMLSC, 2008), this text covers inhibition for 38 compounds.

Active and inactive are the calls of the source.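 How the source made its calls: active means blocks over 70% of labeled estradiol binding at 10 µM, or over a set limit at 100 nM; inactive means the rest.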

In one test the target is Estrogen receptor beta (Homo sapiens) (UniProt Q92731). Kind of test: displacement of fluorescent estrogen from ERbeta – cell-based, Cos7 ERbeta-GFP, flow cytometry, primary screen (AID 1210).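 Further: 0% = DMSO vehicle wells and 100% = complete loss of labeled estradiol signal.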 Conditions: fluorescent estrogen binding, at 10 µM, stronger effect = higher value. (In general: In flow cytometry, cells or beads pass a laser one at a time.)
Estrogen receptor beta (Homo sapiens), sequence (Q92731 whole entry, looked up): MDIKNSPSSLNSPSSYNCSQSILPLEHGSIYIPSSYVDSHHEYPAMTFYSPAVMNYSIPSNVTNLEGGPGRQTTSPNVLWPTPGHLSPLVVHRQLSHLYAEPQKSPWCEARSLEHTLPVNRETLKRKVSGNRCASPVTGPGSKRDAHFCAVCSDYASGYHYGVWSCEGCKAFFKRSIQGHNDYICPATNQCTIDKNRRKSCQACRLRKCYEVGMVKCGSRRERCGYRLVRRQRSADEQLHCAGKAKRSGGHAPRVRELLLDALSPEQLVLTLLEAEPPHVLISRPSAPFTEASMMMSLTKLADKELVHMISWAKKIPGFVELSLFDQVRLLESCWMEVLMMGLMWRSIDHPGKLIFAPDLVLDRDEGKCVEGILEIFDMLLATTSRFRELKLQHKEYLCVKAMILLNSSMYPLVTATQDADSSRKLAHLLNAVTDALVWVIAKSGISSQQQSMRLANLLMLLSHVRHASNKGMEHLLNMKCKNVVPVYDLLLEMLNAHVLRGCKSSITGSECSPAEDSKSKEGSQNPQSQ
One may read the inhibition as the percentage by which the read-out fell short of the control. Regarding `O=C(Nc1nccs1)c1nc(-c2ccccc2)n(-c2ccccc2)n1`, the inhibition is 38% (inactive).

With `O=S(=O)(Nc1ncnc2sc3c(c12)CCC3)c1ccc2ccccc2c1`, the inhibition is 12% (inactive).

Take `COc1ccc(C(Nc2ccccn2)c2oc(CO)cc(=O)c2O)cc1` (stereo unspecified): the inhibition was 75% (active).

As to `COC1=C/C(=C/c2c(N)n3cc(C)sc3nc2=O)C=CC1=O`, the inhibition is 62% (inactive).

In the case of `O=C(Cc1cccs1)Nc1ccc(S(=O)(=O)Nc2ncccn2)cc1`, the inhibition was 62% (inactive).

`Oc1ccc(-c2cn3c(n2)SCC3)cc1O`: the inhibition was 33% (inactive).

`CC1(C)CC(=O)c2c(oc3cc(O)c(O)cc23)C1`: the inhibition is 11% (inactive).

Regarding `CCc1ccc2c(c1)[C@H]1OCC[C@H]1[C@@H](c1cccs1)N2`, the inhibition is 0% (inactive).

Regarding `Fc1ccc2c(c1)[C@H]1OCC[C@H]1[C@@H](c1ccco1)N2`, the inhibition was 37% (inactive).

As to `Cn1c(-c2ccc3nc(N)sc3c2)nc2cc(N)ccc21`, the inhibition was 68% (inactive).

Turning to `C=CCn1c(COc2cccc(C)c2)nnc1SCC(=O)NC(=O)NCc1ccco1`, the inhibition is 31% (inactive).

Regarding `C=CCn1c(=O)c(C#N)cc2c(=O)n3ccccc3nc21`, the inhibition was 39% (inactive).

`COc1cccc(C2Nc3c(F)cc(Br)cc3C3C=CCC32)c1OC` (stereo unspecified): the inhibition was 40% (active).

For the compound `CC1(C)Cc2c(sc3c4nnnn4c4nnnn4c23)CO1`, the inhibition was 23% (inactive).

On to `Cc1nnc(Oc2ccccc2F)c2ccccc12`, for which the inhibition was 47% (inactive).

With `Cc1nnc(NC(=O)CSc2nc3c(c(=O)n2CCc2ccccc2)SC(C)C3)s1` (stereo unspecified), the inhibition was 45% (inactive).

On to `O=C(O)c1ccc2c(c1)C1C=CCC1C(c1cc3c(cc1Br)OCO3)N2` (stereo unspecified), for which the inhibition was 38% (inactive).

Take `COC(=O)c1ccc(CC(=O)c2c(C)cc(O)cc2O)o1`: the inhibition is 62% (inactive).

Regarding `COc1ccc(CCn2c(SCC(=O)Nc3cc(C)on3)nc3ccsc3c2=O)cc1OC`, the inhibition is 66% (inactive).

As for `CCc1ccc2nc(NC(=O)c3ccc4c(=O)[nH]c(CN5CCOCC5)nc4c3)sc2c1`, the inhibition was 29% (inactive).

As for `COc1cc2c(cc1O)CC[n+]1cc3c(OC)c(OC)ccc3cc1-2`, the inhibition was 25% (inactive).

Regarding `O=C(c1cc2sccc2n1Cc1ccccc1)N1CCc2ccccc21`, the inhibition is 42% (inactive).

`O=S(=O)(c1cccc(-c2cn3cccnc3n2)c1)N1CCCCCC1`: the inhibition is 14% (inactive).

With `O=C(O)c1cc(-c2ccco2)nc2ccc(Br)cc12`, the inhibition is 63% (inactive).

Consider `O=c1cc(CSc2nnnn2-c2ccccc2)nc(Nc2ccc(F)cc2)[nH]1`, for which the inhibition was 0% (inactive).

`Cc1ccc(NC(=O)CN2C(=O)S/C(=C/c3ccc(-c4cc(C(=O)O)ccc4C)o3)C2=O)cc1C`: the inhibition is 36% (inactive).

Regarding `O=C(Cc1coc2cc3c(cc12)CCC3)OCc1cc(=O)n2c(n1)sc1ccccc12`, the inhibition was 56% (inactive).

In the case of `O=C(Nc1ccc(O)cc1C(=O)O)c1ccc2c(c1)C(=O)N(Cc1ccco1)C2=O`, the inhibition was 52% (active).

As to `CN1C(=O)CC(C(=O)O)SC1=Nc1cc(Cl)c(O)c(Cl)c1` (stereo unspecified), the inhibition was 48% (inactive).

Regarding `C1=C(N2CCOCC2)/C(=C/c2nc3ccccc3[nH]2)CC1`, the inhibition is 26% (inactive).

For `O=C(CSc1nc2ccccc2c(=O)[nH]1)c1ccc(O)c(O)c1`, the inhibition is 36% (inactive).

As for `Cc1c(Cl)cccc1NS(=O)(=O)c1ccc2c(c1)C1C=CCC1C(c1ccc(C(=O)O)cc1)N2` (stereo unspecified), the inhibition is 2% (inactive).

As to `COc1cc2c(cc1OC)C(Cc1ccc(O)cc1)NCC2` (stereo unspecified), the inhibition is 23% (inactive).

For `CCOC(=O)c1c(C)[nH]c(C)c1C(=O)CSc1nnc(-c2cc(OC)c(OC)c(OC)c2)o1`, the inhibition was 69% (inactive).

Take `Cc1nn(-c2ccccc2)c(/N=C/c2ccc(O)cc2)c1-c1ccccc1`: the inhibition was 78% (active).

As for `O=C(c1cc2ncc(Br)cn2n1)N1CCN(C(=O)c2ccco2)CC1`, the inhibition was 62% (active).

As to `Cc1ccc(NC(=O)CSc2nc3ccccc3c3nc4ccccc4n23)cc1`, the inhibition was 59% (inactive).

For the compound `Oc1c(Cl)cc(Cl)cc1Sc1cc(Cl)cc(Cl)c1O`, the inhibition is 33% (inactive).

Still in this test, the particulars now being: fluorescent estrogen binding, ligand binding inhibition, at 0.1 µM, stronger effect = higher value.
On to `O=C(Nc1nccs1)c1nc(-c2ccccc2)n(-c2ccccc2)n1`, for which the inhibition stood at 22%.

On to `O=S(=O)(Nc1ncnc2sc3c(c12)CCC3)c1ccc2ccccc2c1`, for which the inhibition was found to be 31%.

`COc1ccc(C(Nc2ccccn2)c2oc(CO)cc(=O)c2O)cc1` (stereo unspecified) returned an inhibition of 40%.

As to `COC1=C/C(=C/c2c(N)n3cc(C)sc3nc2=O)C=CC1=O`, the inhibition turned out to be 7%.

Take `O=C(Cc1cccs1)Nc1ccc(S(=O)(=O)Nc2ncccn2)cc1`: the inhibition amounted to 1%.

`Oc1ccc(-c2cn3c(n2)SCC3)cc1O` had an inhibition of 22%.

`CC1(C)CC(=O)c2c(oc3cc(O)c(O)cc23)C1` had an inhibition of 3%.

`CCc1ccc2c(c1)[C@H]1OCC[C@H]1[C@@H](c1cccs1)N2`: the inhibition came out at 65%.

As for `Fc1ccc2c(c1)[C@H]1OCC[C@H]1[C@@H](c1ccco1)N2`, the inhibition worked out at 1%.

Regarding `Cn1c(-c2ccc3nc(N)sc3c2)nc2cc(N)ccc21`, the inhibition stood at 17%.

`C=CCn1c(COc2cccc(C)c2)nnc1SCC(=O)NC(=O)NCc1ccco1` yielded an inhibition of 47%.

`C=CCn1c(=O)c(C#N)cc2c(=O)n3ccccc3nc21` came in with an inhibition of 22%.

`COc1cccc(C2Nc3c(F)cc(Br)cc3C3C=CCC32)c1OC` (stereo unspecified) gave an inhibition of 74%.

Regarding `CC1(C)Cc2c(sc3c4nnnn4c4nnnn4c23)CO1`, the inhibition amounted to 40%.

`Cc1nnc(Oc2ccccc2F)c2ccccc12` had an inhibition of 38%.

`Cc1nnc(NC(=O)CSc2nc3c(c(=O)n2CCc2ccccc2)SC(C)C3)s1` (stereo unspecified) displayed an inhibition of 34%.

The compound `O=C(O)c1ccc2c(c1)C1C=CCC1C(c1cc3c(cc1Br)OCO3)N2` (stereo unspecified) came in with an inhibition of 6%.

Consider `COC(=O)c1ccc(CC(=O)c2c(C)cc(O)cc2O)o1`, for which the inhibition was 22%.

Compound `COc1ccc(CCn2c(SCC(=O)Nc3cc(C)on3)nc3ccsc3c2=O)cc1OC` returned an inhibition of 18%.

Compound `CCc1ccc2nc(NC(=O)c3ccc4c(=O)[nH]c(CN5CCOCC5)nc4c3)sc2c1` yielded an inhibition of 10%.

`COc1cc2c(cc1O)CC[n+]1cc3c(OC)c(OC)ccc3cc1-2` yielded an inhibition of 23%.

On to `O=C(c1cc2sccc2n1Cc1ccccc1)N1CCc2ccccc21`, for which the inhibition was 2%.

`O=S(=O)(c1cccc(-c2cn3cccnc3n2)c1)N1CCCCCC1` came in with an inhibition of 17%.

Take `O=C(O)c1cc(-c2ccco2)nc2ccc(Br)cc12`: the inhibition amounted to 9%.

In turn, `O=c1cc(CSc2nnnn2-c2ccccc2)nc(Nc2ccc(F)cc2)[nH]1` had an inhibition of 25%.

As to `Cc1ccc(NC(=O)CN2C(=O)S/C(=C/c3ccc(-c4cc(C(=O)O)ccc4C)o3)C2=O)cc1C`, the inhibition turned out to be 21%.

In turn, `O=C(Cc1coc2cc3c(cc12)CCC3)OCc1cc(=O)n2c(n1)sc1ccccc12` gave an inhibition of 14%.

`O=C(Nc1ccc(O)cc1C(=O)O)c1ccc2c(c1)C(=O)N(Cc1ccco1)C2=O`: the inhibition is 72%.

As to `CN1C(=O)CC(C(=O)O)SC1=Nc1cc(Cl)c(O)c(Cl)c1` (stereo unspecified), the inhibition stood at 14%.

`C1=C(N2CCOCC2)/C(=C/c2nc3ccccc3[nH]2)CC1` showed an inhibition of 20%.

`O=C(CSc1nc2ccccc2c(=O)[nH]1)c1ccc(O)c(O)c1` showed an inhibition of 14%.

`Cc1c(Cl)cccc1NS(=O)(=O)c1ccc2c(c1)C1C=CCC1C(c1ccc(C(=O)O)cc1)N2` (stereo unspecified) registered an inhibition of 12%.

`COc1cc2c(cc1OC)C(Cc1ccc(O)cc1)NCC2` (stereo unspecified) displayed an inhibition of 13%.

The compound `CCOC(=O)c1c(C)[nH]c(C)c1C(=O)CSc1nnc(-c2cc(OC)c(OC)c(OC)c2)o1` gave an inhibition of 7%.

The compound `Cc1nn(-c2ccccc2)c(/N=C/c2ccc(O)cc2)c1-c1ccccc1` registered an inhibition of 44%.

`O=C(c1cc2ncc(Br)cn2n1)N1CCN(C(=O)c2ccco2)CC1` displayed an inhibition of 67%.

In turn, `Cc1ccc(NC(=O)CSc2nc3ccccc3c3nc4ccccc4n23)cc1` came in with an inhibition of 7%.

Turning to `Oc1c(Cl)cc(Cl)cc1Sc1cc(Cl)cc(Cl)c1O`, the inhibition came out at 22%.
